This note sets out measurements from PMC7862700, “An all-to-all approach to the identification of sequence-specific readers for epigenetic DNA modifications on cytosine”.

What all share (assay): DAPPL (digital affinity profiling via proximity ligation, sequencing); 10 mM Tris-HCl pH 7.5, 50 mM NaCl, 1 mM DTT, 4% glycerol, room temperature, 30 min; GST-TFs on glutathione beads, 16-mer random dsDNA library, 0.1% formaldehyde crosslink after washing; high values mean tight binding
In one assay the target is T1, FEV (Homo sapiens, UniProt Q99581 1-238).
T1 sequence: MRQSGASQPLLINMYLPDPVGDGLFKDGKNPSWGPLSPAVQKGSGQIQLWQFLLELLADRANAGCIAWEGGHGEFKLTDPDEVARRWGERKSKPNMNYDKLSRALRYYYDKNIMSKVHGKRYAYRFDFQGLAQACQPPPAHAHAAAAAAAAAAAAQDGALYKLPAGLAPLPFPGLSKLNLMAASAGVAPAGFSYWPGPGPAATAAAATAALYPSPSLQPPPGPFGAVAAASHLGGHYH
The settings on record: protein: recombinant; tags: N-terminal GST; dsDNA, one strand shown. The essentials:
(§1)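 Binding signal is each hexamer's read frequency for a factor divided by its frequency in the tag-only sample. The factors were GST-fused human transcription factors from yeast, captured on glutathione beads, DNA-barcoded and pooled with that sample. Pools were incubated with 200 nmole of a random double-stranded 16-mer DNA library in Tris/NaCl/DTT/glycerol buffer at room temperature for 30 min, then washed, crosslinked with 0.1% formaldehyde, proximity-ligated with BsaI/T4 ligase (1 h, 37 °C), PCR-amplified and sequenced on an Illumina NextSeq500.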

The next assay deals with ETV5 (Homo sapiens, UniProt P41161 1-510). The settings on record: protein: recombinant; tags: N-terminal GST; dsDNA, one strand shown. The essentials: as §1
The next assay concerns the target HSF1 (Homo sapiens, UniProt Q00613 1-529). The note with it: protein: recombinant; tags: N-terminal GST; chain copies: 3; dsDNA, one strand shown. The procedure, abridged:
as §1

A further assay has as its target T2, SPIC (Homo sapiens, UniProt Q8N5J4 1-248).
T2 sequence: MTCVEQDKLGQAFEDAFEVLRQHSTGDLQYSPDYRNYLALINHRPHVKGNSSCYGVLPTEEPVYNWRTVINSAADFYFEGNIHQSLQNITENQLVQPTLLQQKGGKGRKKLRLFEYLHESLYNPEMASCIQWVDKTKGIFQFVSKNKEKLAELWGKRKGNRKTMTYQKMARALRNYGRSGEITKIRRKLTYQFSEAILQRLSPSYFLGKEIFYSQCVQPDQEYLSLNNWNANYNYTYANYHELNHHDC
The note with it: protein: recombinant; tags: N-terminal GST; dsDNA, one strand shown. The essentials: as §1

The target in the next assay is ELF4 (Homo sapiens, UniProt Q99607 1-663). The settings on record: protein: recombinant; tags: N-terminal GST; dsDNA, one strand shown. The procedure, abridged: as §1
The target of another assay is T3, ELK4 (Homo sapiens, UniProt P28324-2 1-405).
T3 sequence: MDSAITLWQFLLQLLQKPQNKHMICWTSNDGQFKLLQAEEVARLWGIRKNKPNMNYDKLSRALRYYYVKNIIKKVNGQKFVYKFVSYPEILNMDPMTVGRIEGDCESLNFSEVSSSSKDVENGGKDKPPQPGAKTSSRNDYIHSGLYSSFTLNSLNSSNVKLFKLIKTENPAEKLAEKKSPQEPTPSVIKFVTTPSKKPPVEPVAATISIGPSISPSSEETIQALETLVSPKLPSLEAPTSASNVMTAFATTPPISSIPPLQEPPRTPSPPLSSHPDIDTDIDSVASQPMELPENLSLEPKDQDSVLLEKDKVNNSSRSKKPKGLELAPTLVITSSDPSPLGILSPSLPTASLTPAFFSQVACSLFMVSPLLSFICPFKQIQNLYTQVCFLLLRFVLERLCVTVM
The settings on record: protein: recombinant; tags: N-terminal GST; dsDNA, one strand shown. The essentials: as §1

A further assay addresses T4, ETV2 (Homo sapiens, UniProt O00321 1-342).
T4 sequence: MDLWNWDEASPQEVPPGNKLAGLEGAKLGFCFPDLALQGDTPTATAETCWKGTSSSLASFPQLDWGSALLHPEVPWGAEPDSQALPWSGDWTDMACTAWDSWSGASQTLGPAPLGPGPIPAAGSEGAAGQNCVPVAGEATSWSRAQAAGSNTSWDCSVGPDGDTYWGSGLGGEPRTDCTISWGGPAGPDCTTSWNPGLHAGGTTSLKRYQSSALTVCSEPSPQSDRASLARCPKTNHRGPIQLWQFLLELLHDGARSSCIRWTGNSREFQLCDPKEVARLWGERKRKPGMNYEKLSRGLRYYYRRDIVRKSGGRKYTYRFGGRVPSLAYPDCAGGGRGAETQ
The note with it: protein: recombinant; tags: N-terminal GST; dsDNA, one strand shown. The procedure, abridged:
as §1

The target in the next assay is T5, ELF3 (Homo sapiens, UniProt P78545 1-371).
T5 sequence: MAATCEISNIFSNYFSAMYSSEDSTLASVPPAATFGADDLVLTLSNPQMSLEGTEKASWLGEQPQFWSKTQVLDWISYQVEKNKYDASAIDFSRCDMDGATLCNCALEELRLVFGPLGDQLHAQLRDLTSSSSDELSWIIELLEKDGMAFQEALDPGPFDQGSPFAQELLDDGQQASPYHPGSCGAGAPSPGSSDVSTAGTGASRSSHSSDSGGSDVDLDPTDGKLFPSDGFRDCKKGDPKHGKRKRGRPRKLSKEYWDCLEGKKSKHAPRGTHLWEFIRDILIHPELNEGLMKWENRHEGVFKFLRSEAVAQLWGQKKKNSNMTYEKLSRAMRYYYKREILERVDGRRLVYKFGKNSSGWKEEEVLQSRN
The note with it: protein: recombinant; tags: N-terminal GST; dsDNA, one strand shown. The procedure, abridged:
as §1

The target of a further assay is CRX (Homo sapiens, UniProt O43186 1-299). The note with it: protein: recombinant; tags: N-terminal GST; dsDNA, one strand shown. The procedure, abridged: as §1
The next assay addresses ETV1 (Homo sapiens, UniProt P50549 1-477). The note with it: protein: recombinant; tags: N-terminal GST; dsDNA, one strand shown. The essentials:
as §1

The next assay has as its target T6, ERF (Homo sapiens, UniProt P50548 1-548).
T6 sequence: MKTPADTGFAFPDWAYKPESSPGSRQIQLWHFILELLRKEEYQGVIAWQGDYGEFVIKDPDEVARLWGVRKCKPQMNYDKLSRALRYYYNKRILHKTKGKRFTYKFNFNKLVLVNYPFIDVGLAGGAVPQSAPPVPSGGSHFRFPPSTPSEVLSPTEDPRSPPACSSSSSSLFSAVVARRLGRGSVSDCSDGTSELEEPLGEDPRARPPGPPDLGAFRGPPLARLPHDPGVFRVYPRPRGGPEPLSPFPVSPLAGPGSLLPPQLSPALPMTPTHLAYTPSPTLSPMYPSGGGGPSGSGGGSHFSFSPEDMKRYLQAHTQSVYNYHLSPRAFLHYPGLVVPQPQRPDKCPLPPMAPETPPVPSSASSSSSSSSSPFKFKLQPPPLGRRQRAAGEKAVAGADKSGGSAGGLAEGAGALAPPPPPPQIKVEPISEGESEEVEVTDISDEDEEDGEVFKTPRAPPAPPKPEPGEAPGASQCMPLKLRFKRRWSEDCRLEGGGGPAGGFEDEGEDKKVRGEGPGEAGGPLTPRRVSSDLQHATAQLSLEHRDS
The settings on record: protein: recombinant; tags: N-terminal GST; dsDNA, one strand shown. The procedure, abridged: as §1

The next assay has as its target T7, ETV3L (Homo sapiens, UniProt Q6ZN32 1-361).
T7 sequence: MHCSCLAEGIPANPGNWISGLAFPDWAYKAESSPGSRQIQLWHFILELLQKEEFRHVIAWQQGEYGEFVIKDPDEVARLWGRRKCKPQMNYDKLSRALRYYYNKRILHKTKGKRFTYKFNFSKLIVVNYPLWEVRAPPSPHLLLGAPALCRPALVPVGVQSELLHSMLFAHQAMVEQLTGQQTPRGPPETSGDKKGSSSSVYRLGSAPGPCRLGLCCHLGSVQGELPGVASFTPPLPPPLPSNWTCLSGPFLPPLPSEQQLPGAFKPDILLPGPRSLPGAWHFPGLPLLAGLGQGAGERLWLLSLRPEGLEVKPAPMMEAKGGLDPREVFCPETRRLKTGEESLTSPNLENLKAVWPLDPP
The settings on record: protein: recombinant; tags: N-terminal GST; dsDNA, one strand shown. The essentials:
as §1

The next assay deals with T8, ETS2 (Homo sapiens, UniProt P15036 1-469).
T8 sequence: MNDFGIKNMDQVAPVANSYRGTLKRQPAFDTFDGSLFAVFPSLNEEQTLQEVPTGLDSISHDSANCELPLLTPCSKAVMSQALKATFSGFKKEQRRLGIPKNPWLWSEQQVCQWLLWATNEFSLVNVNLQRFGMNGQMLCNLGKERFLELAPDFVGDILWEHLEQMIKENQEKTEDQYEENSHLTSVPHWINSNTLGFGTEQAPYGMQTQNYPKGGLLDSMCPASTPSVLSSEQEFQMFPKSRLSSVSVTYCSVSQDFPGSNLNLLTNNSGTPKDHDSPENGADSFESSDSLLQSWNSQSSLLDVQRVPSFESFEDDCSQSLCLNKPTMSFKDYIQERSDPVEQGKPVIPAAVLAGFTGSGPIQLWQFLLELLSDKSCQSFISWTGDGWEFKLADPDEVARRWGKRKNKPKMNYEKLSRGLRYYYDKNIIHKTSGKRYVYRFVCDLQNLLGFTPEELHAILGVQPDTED
The settings on record: protein: recombinant; tags: N-terminal GST; dsDNA, one strand shown. The procedure, abridged: as §1

For a further assay, the target named is T9, SPDEF (Homo sapiens, UniProt O95238 1-335).
T9 sequence: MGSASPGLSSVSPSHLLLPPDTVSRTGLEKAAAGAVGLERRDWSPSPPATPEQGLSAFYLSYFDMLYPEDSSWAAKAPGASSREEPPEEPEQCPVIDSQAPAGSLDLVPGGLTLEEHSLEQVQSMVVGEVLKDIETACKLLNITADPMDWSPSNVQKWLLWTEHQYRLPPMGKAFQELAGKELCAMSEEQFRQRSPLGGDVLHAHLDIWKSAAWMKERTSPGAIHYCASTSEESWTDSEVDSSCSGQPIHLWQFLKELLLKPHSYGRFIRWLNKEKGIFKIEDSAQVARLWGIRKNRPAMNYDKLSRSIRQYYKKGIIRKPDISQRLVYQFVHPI
The note with it: protein: recombinant; tags: N-terminal GST; dsDNA, one strand shown. The procedure, abridged: as §1

Another assay has as its target T10, ETV7 (Homo sapiens, UniProt Q9Y603 1-341).
T10 sequence: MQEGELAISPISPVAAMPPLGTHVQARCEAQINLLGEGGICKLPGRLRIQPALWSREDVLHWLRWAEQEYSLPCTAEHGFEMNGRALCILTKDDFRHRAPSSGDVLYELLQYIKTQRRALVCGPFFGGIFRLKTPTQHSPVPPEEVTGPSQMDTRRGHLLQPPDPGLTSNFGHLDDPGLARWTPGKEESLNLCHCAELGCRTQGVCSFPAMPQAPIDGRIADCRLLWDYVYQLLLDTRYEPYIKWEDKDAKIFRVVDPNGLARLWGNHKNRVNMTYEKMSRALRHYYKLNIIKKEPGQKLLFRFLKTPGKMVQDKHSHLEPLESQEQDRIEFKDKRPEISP
The settings on record: protein: recombinant; tags: N-terminal GST; dsDNA, one strand shown. The procedure, abridged:
as §1

The target of a further assay is T11, ELF5 (Homo sapiens, UniProt Q9UKW6-2 1-255).
T11 sequence: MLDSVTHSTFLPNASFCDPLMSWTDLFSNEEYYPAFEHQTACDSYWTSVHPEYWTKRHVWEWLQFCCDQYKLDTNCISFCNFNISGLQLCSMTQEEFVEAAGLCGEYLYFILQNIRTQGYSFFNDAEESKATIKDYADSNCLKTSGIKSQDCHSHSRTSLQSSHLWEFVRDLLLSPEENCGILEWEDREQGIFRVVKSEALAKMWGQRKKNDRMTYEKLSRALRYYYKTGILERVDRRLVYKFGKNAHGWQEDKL
The settings on record: protein: recombinant; tags: N-terminal GST; dsDNA, one strand shown. The procedure, abridged:
as §1

The target in the next assay is T12, ETV3 (Homo sapiens, UniProt P41162-2 1-143).
T12 sequence: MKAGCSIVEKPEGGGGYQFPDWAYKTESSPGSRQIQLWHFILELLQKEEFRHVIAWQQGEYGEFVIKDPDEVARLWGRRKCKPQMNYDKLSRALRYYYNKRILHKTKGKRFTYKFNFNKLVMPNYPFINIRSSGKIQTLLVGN
The note with it: protein: recombinant; tags: N-terminal GST; dsDNA, one strand shown. The essentials: as §1

In another assay the target is ETV6 (Homo sapiens, UniProt P41212 1-452). The settings on record: protein: recombinant; tags: N-terminal GST; dsDNA, one strand shown. The procedure, abridged:
as §1

Chain of ETV5 (P41161 whole entry): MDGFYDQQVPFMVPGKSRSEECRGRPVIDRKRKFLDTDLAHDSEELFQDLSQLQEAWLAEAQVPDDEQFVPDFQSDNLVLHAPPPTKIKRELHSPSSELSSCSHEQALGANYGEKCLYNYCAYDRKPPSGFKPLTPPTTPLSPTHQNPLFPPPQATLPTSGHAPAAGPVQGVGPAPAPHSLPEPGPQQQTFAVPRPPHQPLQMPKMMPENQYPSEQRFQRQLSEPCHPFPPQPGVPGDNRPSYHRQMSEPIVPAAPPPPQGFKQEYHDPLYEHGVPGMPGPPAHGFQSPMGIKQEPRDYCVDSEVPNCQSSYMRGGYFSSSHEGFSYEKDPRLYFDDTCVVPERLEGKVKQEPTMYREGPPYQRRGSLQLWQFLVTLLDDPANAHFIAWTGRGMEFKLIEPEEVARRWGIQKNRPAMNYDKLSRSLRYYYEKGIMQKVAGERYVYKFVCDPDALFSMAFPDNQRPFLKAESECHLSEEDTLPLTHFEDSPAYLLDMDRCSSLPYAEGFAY
Chain of HSF1 (Q00613 whole entry): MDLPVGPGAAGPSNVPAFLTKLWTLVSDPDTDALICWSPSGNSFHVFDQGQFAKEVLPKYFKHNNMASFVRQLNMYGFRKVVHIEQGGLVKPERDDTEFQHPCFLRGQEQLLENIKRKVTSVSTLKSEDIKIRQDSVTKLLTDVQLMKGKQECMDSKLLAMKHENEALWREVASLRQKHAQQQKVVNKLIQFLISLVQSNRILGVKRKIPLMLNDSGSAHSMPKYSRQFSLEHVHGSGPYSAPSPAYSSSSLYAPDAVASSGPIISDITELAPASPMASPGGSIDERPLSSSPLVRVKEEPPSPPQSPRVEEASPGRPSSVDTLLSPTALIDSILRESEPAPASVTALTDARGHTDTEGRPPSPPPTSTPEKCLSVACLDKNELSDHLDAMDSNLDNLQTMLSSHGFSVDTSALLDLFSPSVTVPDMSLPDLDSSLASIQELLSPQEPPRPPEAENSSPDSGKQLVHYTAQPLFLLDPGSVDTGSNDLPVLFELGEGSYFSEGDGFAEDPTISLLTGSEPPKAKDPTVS
Chain of ETV6 (P41212 whole entry): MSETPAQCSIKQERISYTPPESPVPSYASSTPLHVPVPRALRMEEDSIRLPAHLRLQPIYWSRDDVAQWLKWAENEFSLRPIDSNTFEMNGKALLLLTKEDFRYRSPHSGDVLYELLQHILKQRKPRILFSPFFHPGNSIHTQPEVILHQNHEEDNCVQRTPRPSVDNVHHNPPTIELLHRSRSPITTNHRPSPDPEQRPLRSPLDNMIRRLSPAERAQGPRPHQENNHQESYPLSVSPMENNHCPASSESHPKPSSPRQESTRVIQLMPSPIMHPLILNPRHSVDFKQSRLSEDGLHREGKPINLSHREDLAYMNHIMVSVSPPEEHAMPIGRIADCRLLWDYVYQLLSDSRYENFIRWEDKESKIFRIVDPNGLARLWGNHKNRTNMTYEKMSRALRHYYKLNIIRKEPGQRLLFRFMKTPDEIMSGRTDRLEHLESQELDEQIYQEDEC
Chain of ELF4 (Q99607 whole entry): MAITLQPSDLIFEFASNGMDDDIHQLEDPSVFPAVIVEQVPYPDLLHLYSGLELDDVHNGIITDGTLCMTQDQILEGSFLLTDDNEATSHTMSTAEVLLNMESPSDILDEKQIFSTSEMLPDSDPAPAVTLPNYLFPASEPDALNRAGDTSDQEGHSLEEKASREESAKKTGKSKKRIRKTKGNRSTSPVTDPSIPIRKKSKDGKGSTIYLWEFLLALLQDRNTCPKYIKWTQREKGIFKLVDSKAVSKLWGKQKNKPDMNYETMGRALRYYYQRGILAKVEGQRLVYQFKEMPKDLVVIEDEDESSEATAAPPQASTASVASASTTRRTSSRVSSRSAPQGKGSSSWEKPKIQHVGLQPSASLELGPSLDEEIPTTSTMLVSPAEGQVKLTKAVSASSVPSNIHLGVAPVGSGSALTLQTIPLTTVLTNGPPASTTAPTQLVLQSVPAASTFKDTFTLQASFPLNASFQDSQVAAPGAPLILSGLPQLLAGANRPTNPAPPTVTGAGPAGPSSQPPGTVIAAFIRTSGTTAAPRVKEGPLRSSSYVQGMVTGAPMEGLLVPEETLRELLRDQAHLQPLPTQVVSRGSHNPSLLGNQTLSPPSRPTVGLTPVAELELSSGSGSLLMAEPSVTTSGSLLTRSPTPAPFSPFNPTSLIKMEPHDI
Chain of ETV1 (P50549 whole entry): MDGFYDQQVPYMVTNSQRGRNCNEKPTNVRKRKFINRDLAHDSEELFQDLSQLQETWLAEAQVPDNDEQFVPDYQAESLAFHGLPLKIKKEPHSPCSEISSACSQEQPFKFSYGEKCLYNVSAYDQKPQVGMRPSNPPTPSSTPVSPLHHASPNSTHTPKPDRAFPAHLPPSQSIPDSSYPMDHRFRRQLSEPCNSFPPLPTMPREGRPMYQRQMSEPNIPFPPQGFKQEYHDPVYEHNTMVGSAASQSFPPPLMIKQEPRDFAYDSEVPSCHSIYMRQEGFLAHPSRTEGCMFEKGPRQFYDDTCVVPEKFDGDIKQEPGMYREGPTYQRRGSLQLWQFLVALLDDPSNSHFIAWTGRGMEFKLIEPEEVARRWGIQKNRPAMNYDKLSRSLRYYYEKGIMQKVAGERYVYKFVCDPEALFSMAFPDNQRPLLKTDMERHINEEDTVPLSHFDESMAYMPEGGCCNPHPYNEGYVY
Chain of CRX (O43186 whole entry): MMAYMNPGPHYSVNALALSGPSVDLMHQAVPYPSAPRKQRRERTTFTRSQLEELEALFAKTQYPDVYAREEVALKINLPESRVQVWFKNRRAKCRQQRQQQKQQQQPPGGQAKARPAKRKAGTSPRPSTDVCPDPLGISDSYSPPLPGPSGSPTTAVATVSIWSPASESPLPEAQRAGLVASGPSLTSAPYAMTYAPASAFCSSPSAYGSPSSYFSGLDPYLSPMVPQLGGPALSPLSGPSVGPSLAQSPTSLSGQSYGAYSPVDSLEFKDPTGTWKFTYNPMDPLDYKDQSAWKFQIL

CCCGCT: the binding signal in the assay with FEV is 1.35 fold enrichment (6-mer frequency, TF over GST control); with ETV5, 1.32 fold enrichment (6-mer frequency, TF over GST control); with HSF1 it was 1.26 fold enrichment (6-mer frequency, TF over GST control); in the assay with SPIC, 1.25 fold enrichment (6-mer frequency, TF over GST control); with ELF4, 1.49 fold enrichment (6-mer frequency, TF over GST control); with ELK4, 1.62 fold enrichment (6-mer frequency, TF over GST control). Besides, the binding signal with ETV2 was 1.16 fold enrichment (6-mer frequency, TF over GST control); with ELF3 it was 1.32 fold enrichment (6-mer frequency, TF over GST control); with CRX, 1.25 fold enrichment (6-mer frequency, TF over GST control); in the assay with ETV1, 1.44 fold enrichment (6-mer frequency, TF over GST control); with ERF, 1.37 fold enrichment (6-mer frequency, TF over GST control); with ETV3L it was 1.47 fold enrichment (6-mer frequency, TF over GST control). Besides, the binding signal with ETS2 was 1.22 fold enrichment (6-mer frequency, TF over GST control); with SPDEF, 1.32 fold enrichment (6-mer frequency, TF over GST control); with ETV7, 1.36 fold enrichment (6-mer frequency, TF over GST control); with ELF5, 1.39 fold enrichment (6-mer frequency, TF over GST control); with ETV3 it was 1.36 fold enrichment (6-mer frequency, TF over GST control); in the assay with ETV6, 1.38 fold enrichment (6-mer frequency, TF over GST control).
